# PMC4336329 (PLoS ONE, 2015)
# Out of some 310,000 compounds screened, about 14,000 (4.5%) showed an effect of 50% or more. Effects have a minus sign here. The list comes from a sample in which strong results are over-represented; it also holds similar structures and randomly drawn compounds.
# Target: human ether-à-go-go-related gene (hERG) potassium channel (human, UniProt Q12809)
# Assay: primary screen, population patch clamp on CHO cells stably expressing hERG; higher = less effect of the substance
# 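Note: peak tail current of the secondary pulse compared with the same well before compound.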
# human ether-à-go-go-related gene (hERG) potassium channel, sequence (Q12809 whole entry, looked up): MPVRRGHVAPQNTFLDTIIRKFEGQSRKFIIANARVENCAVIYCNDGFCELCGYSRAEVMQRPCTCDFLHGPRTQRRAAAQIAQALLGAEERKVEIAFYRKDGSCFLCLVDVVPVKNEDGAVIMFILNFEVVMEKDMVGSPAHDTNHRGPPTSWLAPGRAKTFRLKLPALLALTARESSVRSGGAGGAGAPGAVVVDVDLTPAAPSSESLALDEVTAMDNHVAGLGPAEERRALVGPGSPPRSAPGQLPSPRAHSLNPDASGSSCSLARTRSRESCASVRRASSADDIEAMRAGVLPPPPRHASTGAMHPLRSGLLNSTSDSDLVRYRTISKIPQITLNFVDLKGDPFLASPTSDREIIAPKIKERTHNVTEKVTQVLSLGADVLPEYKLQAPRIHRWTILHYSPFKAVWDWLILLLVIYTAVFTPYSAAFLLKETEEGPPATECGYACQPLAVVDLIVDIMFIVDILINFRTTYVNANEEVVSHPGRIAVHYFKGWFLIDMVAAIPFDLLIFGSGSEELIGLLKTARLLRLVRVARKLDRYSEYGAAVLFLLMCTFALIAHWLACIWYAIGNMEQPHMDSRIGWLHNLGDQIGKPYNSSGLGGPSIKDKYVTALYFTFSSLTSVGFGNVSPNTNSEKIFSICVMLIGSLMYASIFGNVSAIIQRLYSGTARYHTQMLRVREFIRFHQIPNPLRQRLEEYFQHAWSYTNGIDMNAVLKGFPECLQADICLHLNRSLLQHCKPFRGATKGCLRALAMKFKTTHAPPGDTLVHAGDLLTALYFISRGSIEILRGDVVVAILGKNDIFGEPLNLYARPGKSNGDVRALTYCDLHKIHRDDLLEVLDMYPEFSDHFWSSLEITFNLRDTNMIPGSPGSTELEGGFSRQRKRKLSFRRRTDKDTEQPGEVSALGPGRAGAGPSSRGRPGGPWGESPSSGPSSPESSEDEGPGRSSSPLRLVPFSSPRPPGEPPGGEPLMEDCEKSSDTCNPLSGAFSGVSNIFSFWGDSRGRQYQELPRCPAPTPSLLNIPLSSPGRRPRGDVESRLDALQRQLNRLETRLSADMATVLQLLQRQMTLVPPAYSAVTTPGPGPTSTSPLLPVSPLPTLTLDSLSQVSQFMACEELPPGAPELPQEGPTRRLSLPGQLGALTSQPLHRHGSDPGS
row,SMILES,"hERG current change (%, negative = inhibition) at 10uM"
1,O=C(c1ccccc1)N1CCN(c2ncccn2)CC1,17.6%
2,C=CCn1c(CNC(=O)c2cccs2)nnc1SCC(=O)c1ccc(Br)cc1,-19.3%
3,Cc1ccn2c(NCc3ccccc3)c(-c3cccs3)nc2c1,12.5%
4,CCOc1cc(C(=O)N2CCC(CC3CC(c4cccc(Br)c4)=NO3)(C(=O)NCC3CCCCC3)CC2)cc(OCC)c1OCC (stereo not drawn),4.14%
5,O=C(CN1CCCCC1)Nc1ccccc1Cl,21.1%
6,Cc1ccc(NC2=Nc3ccccc3CS2)cc1,8.04%
7,O=c1cccc2n1CC1CC2CN(S(=O)(=O)c2ccccc2)C1 (stereo not drawn),-3.59%
8,COC(=O)c1c(NC(C)=O)sc2c1CCN(Cc1ccccc1)C2.Cl,-9.29%
9,CN(C)CCCNCCNC(=O)/C=N\O.Cl,-65.4%
10,O=C(CCc1nc2ccccc2c(=O)[nH]1)NC1CCN(Cc2ccccc2)CC1,-0.782%
11,Cc1sc2nc(-c3cccnc3)[nH]c(=O)c2c1-c1ccccc1,-4.06%
12,N/C(=N\c1nc2ccccc2o1)NC(=O)c1ccc(Cl)cc1,35.6%
13,O=C(c1ccc(F)cc1)N1CCC(N2CCCCCC2)CC1,-26%
14,CC1(C)Oc2ccc3ccc(=O)oc3c2C(/C=N/O)=C1Cl,14.7%
15,CCC(=O)Nc1c(S(=O)(=O)c2ccc(C)cc2)c2nc3ccccc3nc2n1C(C)c1ccccc1 (stereo not drawn),-14.9%
16,COc1ccccc1CN(C(=O)c1ccco1)C(C(=O)NC1CCCC1)c1ccncc1 (stereo not drawn),-8.04%
17,CS(=O)(=O)c1cccc(C(=O)NCc2ccc(F)cc2)c1,0.5%
18,CN(C)S(=O)(=O)c1ccc(N2CCCC2)c(C(=O)Nc2nc3ccc(F)cc3s2)c1,-37.1%
19,O=C(NCCN1CCN(C(=O)c2cccc(Br)c2)CC1)C(=O)Nc1ccc(Br)cc1,-42.1%
20,COc1ccc(CCCC(=O)Nc2cc(C)ccc2OC)cc1,-14.2%
21,CCOC(=O)c1cc(NCc2cccs2)ccc1N1CCOCC1,-3.79%
22,CC(C)[C@H](NC(=O)OCc1ccccc1)C(=O)OCC(=O)N1CCN(c2ccccc2)CC1,-58.3%
23,O=C(CCCN1C(=O)c2ccccc2C1=O)NCCc1ccc(OC(F)F)cc1,-65.3%
24,CC(C)(C)c1ccc(S(=O)(=O)N(CCCN2CCOCC2)Cc2cccs2)cc1.O=C(O)C(=O)O,-33.4%
25,COc1cc(-c2cc(-c3ccc(O)cc3)nc(N)c2C#N)ccc1O,18.5%

row,SMILES,"hERG current change (%, negative = inhibition) at 10uM"
1,Cc1ccc2oc(=O)cc(CN3CCN(Cc4ccccc4)CC3)c2c1,-56.8%
2,Cc1cc(NO)c(C(C)C)cc1N=O,-2.87%
3,CCN(CC)C1CCN(C(=O)c2cc(COc3ccc(F)cc3Cl)on2)C1 (stereo not drawn),-70%
4,Cn1c(N)c(C(=O)COC(=O)CSc2ccc3ccccc3c2)c(=O)n(C)c1=O,-1.77%
5,Cn1c(Sc2ccc([N+](=O)[O-])cc2C(F)(F)F)nnc1-c1ccccc1,-55%
6,O=C(O)Cn1c(=O)c2c3c(sc2n(Cc2ccccc2)c1=O)CCCC3,16.6%
7,CCCCNC(=O)Cn1cnc([N+](=O)[O-])n1,10.8%
8,CCN(CC)S(=O)(=O)c1ccc(-c2nnc(SCc3nnc(-c4ccccc4)o3)o2)cc1,7.63%
9,CCCNC(=O)CS(=O)Cc1nc(-c2ccccc2C)oc1C (stereo not drawn),6.71%
10,CN(c1ccccc1C(=O)Nc1cccc([N+](=O)[O-])c1)S(C)(=O)=O,-20%
11,CCCN(CCC)CCCNC(=S)Nc1ccc2nc(N3CCCC3)cc(C)c2c1,-60.4%
12,O=C(CN1CCN(S(=O)(=O)c2ccc(Br)cc2)CC1)Nc1ccc2c(c1)OCO2,-62.4%
13,O=C(Nc1ccccc1)N(CCCN1CCOCC1)Cc1cc2cc3c(cc2[nH]c1=O)OCCO3,-2.99%
14,CN(C)CCN(C(=O)c1ccc(S(=O)(=O)N(C)c2ccccc2)cc1)c1nc2cc3c(cc2s1)OCO3.Cl,-2.57%
15,COc1cc(CN2CCC(CCC(=O)NC3CC3)CC2)cc(Cl)c1OC,-55.4%
16,Cc1ccc(C)c(N2N=C(C(=O)Nc3ccccc3N3CCCC3)CCC2=O)c1,3.97%
17,Cc1nc2ncnn2c(C)c1CCC(=O)N1CCc2ccccc21,-80.6%
18,Cc1ccc(C(C)C)c(Oc2nnnn2-c2ccccc2)c1,14.2%
19,COCCn1c(=N)c(C(=O)NCCc2ccc(OC)cc2)cc2c(=O)n3cccc(C)c3nc21,-84.8%
20,CCc1cc(=O)oc2c(CNC(Cc3ccccc3)C(=O)O)c(O)ccc12 (stereo not drawn),9.3%
21,Cc1ccc(S(=O)(=O)N2CCN(Cc3nc4ccccc4[nH]3)CC2)cc1C,-45.1%
22,CCOc1ccc(C(=O)N2CCn3c2nc2ccccc23)cc1,-5.37%
23,COc1ccc(C(=O)C2CCCN(C(=O)CCc3ccccn3)C2)c(C)c1 (stereo not drawn),-14.7%
24,CCCCC(=O)N1C/C=C\C(c2ccc(OC)cc2)N(Cc2ccc(F)cc2)C(=O)[C@H]1Cc1ccccc1 (stereo partly drawn),7.51%
25,Cc1cc(=O)oc2cc(OCCCC[n+]3ccccc3)ccc12.[Br-],4.72%

row,SMILES,"hERG current change (%, negative = inhibition) at 10uM"
1,COc1ccccc1N1CCN(C(=O)c2cc(C)oc2C)CC1,21%
2,CC(OC(=O)c1cccc(-n2cnnn2)c1)C(=O)NCc1ccccc1 (stereo not drawn),0.976%
3,O=C(OCC(=O)c1ccccc1Cl)c1cnccn1,-0.611%
4,COc1ccc(CN2CCCC(C(=O)c3ccc(SC)cc3)C2)cc1Cn1cccn1 (stereo not drawn),-80.3%
5,CCN(CC)c1ccc(SS(=O)(=O)O)cc1,9.02%
6,CC(=O)c1ccc(OCC(O)CN2CCN(S(=O)(=O)c3cccc(Br)c3)CC2)cc1 (stereo not drawn),22.8%
7,CCOC(=O)C(Sc1nnc(-c2ccncc2)o1)C(C)=O (stereo not drawn),27.7%
8,Cc1cc(/C=C2\Cc3ccccc3C2=O)c(C)n1-c1ccccc1,1.62%
9,O=C(c1ccc(Cl)cc1)c1ccc(OCC(=O)N2CCOCC2)cc1,-40.8%
10,c1cc2c(cc1-c1[nH]ncc1CN1CC3C[C@@H]4CC1C[C@H](C3)C4)OCO2,-44.3%
11,CN1CCCC2(CCCN(Cc3nc(Cc4cccc(C(F)(F)F)c4)no3)C2)C1 (stereo not drawn),-45.2%
12,COc1cc(CNc2ccccc2SC)ccc1O,12.8%
13,COc1ccc2ccccc2c1CNCCN1CCOCC1.Cl,14.4%
14,CCN1CCN(c2nnc(-c3ccc(C)cc3)c3ccccc23)CC1,-66.5%
15,O=C(/C=C/c1cccc([N+](=O)[O-])c1)N1CCOCC1,-3.86%
16,C=CC1CN2CCC1CC2[C@@H](OC(=O)c1ccc(OC)cc1)c1ccnc2ccccc12 (stereo partly drawn),-37.3%
17,CCC1(CC)NC(=O)N(CC(=O)OC(C)C(=O)Nc2ccc(Cl)cn2)C1=O (stereo not drawn),-51.7%
18,COc1ccc(/C=N/NC(=O)c2cccnc2)cc1CN1CCOCC1,13.6%
19,Cc1cc(-c2nnc(CCC(=O)NCc3ccc(OC(F)(F)F)cc3)o2)no1,3.05%
20,Cc1ccc(-n2c(C)cc(C(=O)NS(=O)(=O)c3ccc(C)cc3)c2C)cc1,-30.8%
21,COc1nnc(-c2ccc(C)cc2)c2ccccc12,5.93%
22,O=C(Nc1ccccc1N1CCOCC1)c1ccc(N2CCOCC2)c([N+](=O)[O-])c1,-20.7%
23,O=C(CCCN1C(=O)c2ccccc2C1=O)Nc1cccc(S(=O)(=O)NC2=NCCC2)c1,13.5%
24,C=CCn1c(CCNC(=O)c2ccccc2F)nnc1SCC(=O)Nc1ccc(OC)cc1,3.94%
25,CC(=O)c1cc(CN2CCC(C(=O)Nc3cccc(-c4cscn4)c3)CC2)cs1,-30.5%
